PubChem BioAssay (NCATS)
Records with an inconclusive call do not appear. Where a call stands in place of a potency, no number is given. Values without a mark were called inactive. Active and inactive are the calls of the source. The call rests on the fitted dose curve; in most records, active means well fitted curve in the direction sought with a large enough effect; inconclusive means small, poorly fitted or top-dose-only effect, or another doubt; inactive means no such curve, though single readings can be large; an effect the other way counts as inactive or inconclusive.

Assays:
Furin (Homo sapiens) = Furin (Homo sapiens) (UniProt P09958); experiment: Furin counterscreen qHTS for Zika virus inhibitors (AID 1347149); further: nearly all actives have a fitted effect of over 70% in size; further: potency means the concentration at half of the fitted maximal effect
In short: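 Counterscreen measures cleavage of 2 microM BOC-RVRR-AMC, below its ~15 microM Km, by 5 nM full-length human furin at pH 7.0 after a 15-min compound preincubation. Inhibition derives from the 15-min fluorescence increase at 37C.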

[1] = Confirmatory screen GU Rhodamine qHTS for Zika virus inhibitors qHTS (AID 1347157); further: nearly all actives have a fitted effect of over 70% in size
In short: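 Unlinked NS2B/NS3, 25 nM; Rhod110 peptide, 1.5 microM; compounds, up to 114 microM. Reaction run 15 min at RT in 10 mM Tris-HCl pH 8.0, 0.01% Tween 20; kinetic fluorescence change fitted with a 4-parameter Hill model.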

[2] = Confirmatory screen NINDS Rhodamine qHTS for Zika virus inhibitors (AID 1347161);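 further: purified Zika NS2B-NS3 protease with linked NS2B cofactor domain and Rhodamine110 peptide substrate; series mostly up to about 110 µM; nearly all actives have a fitted effect of over 60% in size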
In short: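 Single-chain NS2B-NS3 protease, 25 nM, pH 8.0; compounds preincubated 15 min. Activity: Rhodamine110 release from 1.5 microM substrate over 15 min, room temperature, data fitted to 4-parameter Hill.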

[3] = Tertiary RLuc qRT-PCR qHTS assay for Zika virus inhibitors (AID 1347169); further: top concentration of the series differs between compounds; nearly all actives have a fitted effect of over 55% in size
In short: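 Inhibition of ZIKV-RLuc replication in Vero cells, read as Renilla luminescence 1-1.5 hrs after live-cell substrate addition, following 48-72 hrs infection at MOI 1-2 in presence of compound.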

[4] = target: Calcium and integrin-binding protein 1 (Homo sapiens) (UniProt Q99828); experiment: Primary qHTS for Identification of Calcium Integrin Binding Protein 1 (CIB1) Competitor (AID 1508620);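 further: GST tagged CIB1 binding a fluorescein labelled alphaIIb integrin peptide tracer; top concentration of the series differs between compounds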
In short: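 Fluorescence polarization competition: CIB1-GST (1 uM final) preincubated with compound 15 min at room temperature, then FITC-labeled alphaIIb peptide (100 nM final) added for another 15 min. Polarization read at Ex 480/Em 540.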

Chain of Furin (Homo sapiens) (P09958 whole entry, looked up): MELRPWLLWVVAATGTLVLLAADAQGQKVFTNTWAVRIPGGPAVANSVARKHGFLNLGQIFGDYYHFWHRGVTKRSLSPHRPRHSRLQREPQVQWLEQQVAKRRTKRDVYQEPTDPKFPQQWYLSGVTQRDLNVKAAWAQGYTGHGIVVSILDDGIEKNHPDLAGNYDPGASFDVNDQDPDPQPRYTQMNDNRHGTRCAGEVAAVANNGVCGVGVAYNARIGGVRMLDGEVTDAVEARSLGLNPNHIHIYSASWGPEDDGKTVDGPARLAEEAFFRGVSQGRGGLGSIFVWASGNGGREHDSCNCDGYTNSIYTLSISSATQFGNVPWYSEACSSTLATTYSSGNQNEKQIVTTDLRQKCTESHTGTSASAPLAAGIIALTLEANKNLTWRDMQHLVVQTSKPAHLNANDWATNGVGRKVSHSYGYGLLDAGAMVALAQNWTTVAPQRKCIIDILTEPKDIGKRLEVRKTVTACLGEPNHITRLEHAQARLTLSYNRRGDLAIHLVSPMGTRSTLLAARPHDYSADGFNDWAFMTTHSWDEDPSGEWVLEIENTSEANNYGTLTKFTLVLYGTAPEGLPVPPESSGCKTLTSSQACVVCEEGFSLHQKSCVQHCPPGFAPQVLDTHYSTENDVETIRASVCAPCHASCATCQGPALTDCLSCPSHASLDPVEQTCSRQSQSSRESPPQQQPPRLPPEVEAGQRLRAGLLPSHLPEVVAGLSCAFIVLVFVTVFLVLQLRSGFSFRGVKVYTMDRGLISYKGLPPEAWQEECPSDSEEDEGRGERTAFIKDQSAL
Chain of Calcium and integrin-binding protein 1 (Homo sapiens) (Q99828 whole entry, looked up): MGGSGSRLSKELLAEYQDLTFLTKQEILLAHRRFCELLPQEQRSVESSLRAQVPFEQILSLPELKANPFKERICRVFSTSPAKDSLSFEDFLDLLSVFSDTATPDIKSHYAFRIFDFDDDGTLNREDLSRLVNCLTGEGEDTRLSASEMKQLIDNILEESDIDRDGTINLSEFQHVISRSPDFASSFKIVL

Row | Structure (SMILES) | Potency (Furin (Homo sapiens)) | Potency [1] | Potency [2] | Potency [3] | outcome [4]
1 | N#C/C(=C\c1ccc(Cl)cc1)c1nc(-c2cc3c(ccc4ccccc43)oc2=O)cs1 | inactive | inactive | inactive | inactive | 
2 | O=C(OCC#CCSc1nnc(-c2ccccc2Cl)o1)c1ccc(F)cc1 | inactive | inactive | inactive | inactive | inactive
3 | CC(C)c1nn2c(=O)cc(COC(=O)c3ccc(NC(=O)COc4ccccc4)cc3)nc2s1 | inactive | inactive | inactive | inactive | 
4 | O=C(OCC#CCSc1nnc(-c2cc3ccccc3cc2O)o1)c1ccc(F)cc1 | 83.5 µM (active) | inactive | inactive |  | inactive
5 | COc1ccc(S(=O)(=O)c2cc(NS(=O)(=O)c3ccc(Cl)cc3)c(C)c(C)c2O)cc1 | inactive | inactive | inactive | inactive | 
6 | Cc1cn2c(=O)cc(COC(=O)c3ccc(NC(=O)c4ccc(C(C)(C)C)cc4)cc3)nc2s1 | 46.9 µM (active) | inactive | inactive | inactive | 
7 | O=C(OCC#CCSc1nnc(-c2cccc3ccccc23)o1)c1ccc(F)c(F)c1 | 59.1 µM (active) | inactive | inactive | inactive | inactive
8 | O=C(Nc1cccc(C(=O)OCc2cc(=O)n3c4c(sc3n2)CCCC4)c1)c1ccc(Cl)cc1 | 52.7 µM (active) | inactive | inactive | inactive | 
